Screens from PubChem BioAssay.
In the library only some 1.5% were active in any assay of this set; here they are far more common.
Eya2 inh – qHTS Assay for Inhibitors of the Phosphatase Activity of Eya2; Protein phosphatase EYA2 (Homo sapiens), O00167; recombinant Eya2, OMFP fluorescence dephosphorylation (OMFP is methylfluorescein phosphate); Potency, µM (highest dose often 76.9 µM), inactives show at the highest dose activity, negative = inhibition, most hits filed as inhibitors; actives 0.006% (n = 330,000); AID 488837, 2010; also: potency is read from the fitted curve at half-maximal effect
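Eya2 protein (added as 0.2 uM solution) was preincubated with compound for 10 min at ambient temperature in 50 mM HEPES pH 7.5, 50 mM NaCl, 5 uM MgCl2, 0.05% BSA, 1 mM DTT. OMFP (added at 50 uM) then reacted 10 min; fluorescence read at 485/525 nm.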
GALK inhibitor – qHTS Assay for Inhibitors of Human Galactokinase (GALK) | P51570 | Purified GALK, Kinase-Glo residual ATP luminescence | Potency, µM (top dose mostly 57.5 µM), without a hit: top-dose activity change, negative = inhibition, hits mostly inhibitors | actives 0.007% (n = 270,000); also: potency is read from the fitted curve at half-maximal effect
Target sequence (P51570 whole entry, looked up): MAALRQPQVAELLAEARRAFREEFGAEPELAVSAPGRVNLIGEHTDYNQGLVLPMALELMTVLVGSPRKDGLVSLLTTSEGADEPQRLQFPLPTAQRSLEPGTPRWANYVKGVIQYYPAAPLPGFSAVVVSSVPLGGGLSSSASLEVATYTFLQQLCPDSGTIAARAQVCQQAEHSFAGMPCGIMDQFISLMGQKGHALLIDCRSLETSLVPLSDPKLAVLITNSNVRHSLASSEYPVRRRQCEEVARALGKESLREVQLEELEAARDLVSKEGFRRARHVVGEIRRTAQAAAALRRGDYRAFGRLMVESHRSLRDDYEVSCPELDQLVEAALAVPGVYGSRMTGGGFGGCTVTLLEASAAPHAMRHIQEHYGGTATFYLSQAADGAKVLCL
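Quantitative HTS: GALK 5 nM, ATP 35 uM, galactose 100 uM, 1 h room temperature, then luciferase-based ATP detection.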
CtBP-E1A inh – qHTS Assay for Inhibitors of the CtBP/E1A Interaction. CtBP / adenovirus E1A interaction (AlphaScreen). AlphaScreen GST-E1A/His-CtBP binding, 1536-well; active compounds read low. activity change, % (test concentration not listed). actives 0.49% (n = 340,000). AID 651724, 2012; in the data active = activity change below about -65%; inconclusive = mostly about -30% to -63%
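GST-E1A and His-tagged CtBP (125 nM each as 5X stock) were preincubated with pin-transferred compound for 2 h at 37 °C in the dark, then glutathione donor and nickel acceptor beads were added for 1 h before AlphaScreen reading.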
Six1-Eya2 blk – qHTS Assay for Inhibitors of the Six1/Eya2 Interaction; activity change, % (concentration not given with the values); AlphaScreen GST-Six1/His-Eya2 binding, biochemical; active compounds read low; actives 0.56% (n = 360,000); Homeobox protein SIX1 (Homo sapiens) + Protein phosphatase EYA2 (Homo sapiens), …; in the data active = activity change below about -65%; inconclusive = mostly about -30% to -63%
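Compounds are tested against tagged Six1 and Eya2 proteins bridged by glutathione donor and nickel acceptor beads; after a one-hour incubation at 37 °C without light, AlphaScreen emission is recorded.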
TrxR1 inh – qHTS Assay for Inhibitors of Mammalian Selenoprotein Thioredoxin Reductase 1 (TrxR1): qHTS. Thioredoxin reductase 1, cytoplasmic (Rattus norvegicus), O89049. recombinant rTrxR1, NADPH fluorescence consumption, selenite substrate. Potency, µM (titrated, usually from 114 µM), for the others: at the highest dose activity change, negative = inhibition, most hits filed as inhibitors. actives 1% (n = 390,000). AID 588453, 2011; also: potency is read from the fitted curve at half-maximal effect; nearly all actives have a fitted effect of over 65% in size
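Rat TrxR1 (90 nM in the dispensed reagent) was pre-reduced with 400 uM NADPH for 5 min at room temperature, then incubated with compound for 15 min. After 400 uM selenite was added, NADPH fluorescence (Ex 340/Em 450 nm) was followed for 8 min.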
TrxR1 substrate – qHTS Assay for Substrates of Mammalian Selenoprotein Thioredoxin Reductase 1 (TrxR1): qHTS; Thioredoxin reductase 1, cytoplasmic (Rattus norvegicus), O89049; Potency, µM (titrated, usually from 114 µM), inactives show at the top dose activity change, negative = substrate turnover; actives 0.01% (n = 390,000); purified TrxR1 substrate turnover, NADPH consumption readout; also: potency is read from the fitted curve at half-maximal effect; nearly all actives have a fitted effect of over 50% in size
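Rat TrxR1, dispensed at 90 nM, was prereduced with 400 uM NADPH (final) for 5 min at ~22 deg C, then incubated with compound 15 min before 400 uM selenite. A first-read NADPH fluorescence drop versus no-compound background flagged substrates.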
An asterisk follows results filed as active; [ ] = another dose, or the depositor's remark. Unless noted, calls follow the shape of the dose curve; as a rule, active = well fitted curve in the direction sought with a large enough effect; inconclusive = small, poorly fitted or top-dose-only effect, or another doubt; inactive = no such curve, though single readings can be large; an effect the other way counts as inactive or inconclusive. % is scaled to controls: 0 for no effect and ±100 for the full control effect.

What do the screens show for `CC1(C)C(/C=C/C=C/C=C/C=C2\N(CCCCS(=O)(=O)O)c3ccc4ccccc4c3C2(C)C)=[N+](CCCCS(=O)(=O)[O-])c2ccc3ccccc3c21`?
CtBP-E1A inh: inconclusive; Six1-Eya2 blk: inconclusive; TrxR1 inh: 3.5µM*; TrxR1 substrate: -16%

What do the screens show for `CC1COc2ccccc2N1S(=O)(=O)c1ccc(Cl)cc1` (stereo not given)?
Eya2 inh: -7%; GALK inhibitor: 3%; CtBP-E1A inh: -66*; Six1-Eya2 blk: 2; TrxR1 inh: 13%[57.1 µM]; TrxR1 substrate: -1%[57.1 µM]

How did COc1cc(NS(=O)(=O)c2ccc(C)cc2)c2ncccc2c1 do in these assays?
Eya2 inh: -14%; GALK inhibitor: 0%; CtBP-E1A inh: -79*; Six1-Eya2 blk: -72*; TrxR1 inh: 19%; TrxR1 substrate: 0%

Results for CCCC(=O)NC(c1cccs1)c1cc([N+](=O)[O-])c2cccnc2c1O (stereo not given) ?
Eya2 inh: 1%; GALK inhibitor: 1%; CtBP-E1A inh: -85*; Six1-Eya2 blk: -90*; TrxR1 inh: -30%; TrxR1 substrate: -24%

Results for CN(C)c1ccc2cc(S(=O)(=O)O)cc(O)c2c1 ?
CtBP-E1A inh: inconclusive; Six1-Eya2 blk: -73*; TrxR1 inh: 165%; TrxR1 substrate: 590%

How did Cc1ccc(NC(=O)C(Cc2ccccc2)NS(=O)(=O)c2ccc3c(c2)c(=O)n(C)c(=O)n3C)c(C)c1 (stereo not given) do in these assays?
TrxR1 inh: 29%; TrxR1 substrate: -1%

Results for COC(=O)CCC/C=C1/SCC(NC(=O)c2ccccc2)C1O (stereo not given) ?
GALK inhibitor: -1%; CtBP-E1A inh: 1; Six1-Eya2 blk: 2; TrxR1 inh: 50µM*; TrxR1 substrate: -19%

Results for Cc1cc(C)c(S(=O)(=O)ON2C(=O)c3ccccc3C2=O)cc1C ?
Eya2 inh: 13%; GALK inhibitor: 2%; CtBP-E1A inh: 0; Six1-Eya2 blk: -20; TrxR1 inh: 3.5µM*; TrxR1 substrate: 22%

How did O=Cc1ccc2ccc3cccnc3c2n1 do in these assays?
Eya2 inh: 0%; CtBP-E1A inh: -93*; Six1-Eya2 blk: -69*; TrxR1 inh: 3%; TrxR1 substrate: 3%

What do the screens show for `CC(Oc1ccc(F)cc1)C(=O)Nc1nc(-c2ccc(F)cc2)ns1` (stereo not given)?
TrxR1 inh: 30%; TrxR1 substrate: -2%

What do the screens show for `O=C(/C=C/c1ccco1)Nc1sc2c(c1C(=O)O)CCC2`?
Eya2 inh: -15%; GALK inhibitor: 1%; CtBP-E1A inh: -6; Six1-Eya2 blk: -10; TrxR1 inh: inconclusive; TrxR1 substrate: -12%

What do the screens show for `CCSc1nccc(-c2nn(-c3ccc(C)cc3)ccc2=O)n1`?
Eya2 inh: -28%; GALK inhibitor: 1%; CtBP-E1A inh: -7; Six1-Eya2 blk: -6; TrxR1 inh: 11%; TrxR1 substrate: 7%

How did COc1ccc(/C=C2\N=C(C)OC2=O)cc1OC(C)=O do in these assays?
Eya2 inh: 6%; GALK inhibitor: 2%; CtBP-E1A inh: -1; Six1-Eya2 blk: 2; TrxR1 inh: 45µM*; TrxR1 substrate: -15%

Results for O=C(N/N=C(\Cc1ncc[nH]1)c1ccccc1)c1ccncc1 ?
Eya2 inh: -27%; GALK inhibitor: -5%; CtBP-E1A inh: -90*; Six1-Eya2 blk: -82*; TrxR1 inh: -4%[57.1 µM]; TrxR1 substrate: 7%[57.1 µM]

Results for Cc1ccccc1NC(=O)c1sc2nc3n(c(=O)c2c1C)N=C(c1ccccc1)CS3 ?
TrxR1 inh: 12%; TrxR1 substrate: -4%

How did Cc1ccc(C)n1-c1nnc(N2CCCC(C(=O)Nc3ccc(C(C)C)cc3)C2)s1 (stereo not given) do in these assays?
TrxR1 inh: -20%; TrxR1 substrate: -3%

What do the screens show for `COc1nc(C)cc(C)c1S(=O)(=O)c1ccccc1`?
Eya2 inh: 0%; Six1-Eya2 blk: 14; TrxR1 inh: 14%; TrxR1 substrate: 6%

How did O=C(CNC(=O)c1ccc2c(c1)OCO2)N/N=C/c1cc(Br)ccc1O do in these assays?
Eya2 inh: -4%; GALK inhibitor: -1%; CtBP-E1A inh: -18; Six1-Eya2 blk: -18; TrxR1 inh: 17%; TrxR1 substrate: 5%

Results for CCN(CC)Cc1cc(C(C)=O)ccc1OCC(C)C ?
Eya2 inh: 3%; GALK inhibitor: 5%; CtBP-E1A inh: 2; Six1-Eya2 blk: 8; TrxR1 inh: 35µM*; TrxR1 substrate: -5%

How did CCOC(=O)c1cc([N+](=O)[O-])cc([N+](=O)[O-])c1Sc1ncnc2nc[nH]c12 do in these assays?
CtBP-E1A inh: -6; Six1-Eya2 blk: -8; TrxR1 inh: 0.45µM*; TrxR1 substrate: 0%[57.1 µM]

What do the screens show for `Cc1cccc(C2NC(=O)c3c(sc4c3CCN(C)C4)N2)c1O` (stereo not given)?
TrxR1 inh: -17%; TrxR1 substrate: 15%

How did Cc1[nH]c2ccccc2c1C(c1ccccn1)N1CCC(C(N)=O)CC1 (stereo not given) do in these assays?
Eya2 inh: -11%; GALK inhibitor: 2%; CtBP-E1A inh: -3; Six1-Eya2 blk: 1; TrxR1 inh: 1.6µM*; TrxR1 substrate: 5%

Results for Cc1ccc(S(=O)(=O)/N=C2\C=C(Nc3ccc(O)cc3)C(=O)c3ccccc32)cc1 ?
Eya2 inh: -6%; CtBP-E1A inh: -69*; Six1-Eya2 blk: -78*; TrxR1 inh: inconclusive; TrxR1 substrate: -11%

Results for CC(NC(=O)CN1C(=O)COc2ccc(Cl)cc21)c1ccccc1 (stereo not given) ?
TrxR1 inh: 8%; TrxR1 substrate: -2%

Results for Cc1c(NC(=S)N/N=C/C=C/c2ccc([N+](=O)[O-])cc2)c(=O)n(-c2ccccc2)n1C ?
Eya2 inh: -2%; GALK inhibitor: 1%; CtBP-E1A inh: 31; Six1-Eya2 blk: 13; TrxR1 inh: -11%; TrxR1 substrate: -11%

How did O=C1C2C3C=CC(CO)(O3)C2C(=O)N1c1ccccc1-c1ccccc1 (stereo not given) do in these assays?
Eya2 inh: -5%; GALK inhibitor: 0%; CtBP-E1A inh: -10; Six1-Eya2 blk: -8; TrxR1 inh: 0.89µM*; TrxR1 substrate: 8%
